Experimental findings from PubChem BioAssay AID1962 (The Scripps Research Institute Molecular Screening Center, 2009) are described below.

About 2,500 (0.83%) of roughly 300,000 compounds were called active. For the sample, actives were picked, then their nearest neighbours and some compounds at random. A number with no mark means an inactive call.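 Rule for the calls: active = inhibition above the mean of all tested compounds plus 3 SD, set per screening campaign (cut at about 24% in these data); inactive = the rest.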

In this experiment the test system is tRNA 2'-phosphotransferase TPT1 (Candida albicans SC5314). Kind of experiment: tRNA 2'-phosphotransferase blockers, C. albicans – biochemical, fluorescence polarization, primary screen (AID 1962).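 Note: plate controls were DMSO alone for no effect and ferristatin control at 100 nM for full effect.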 The settings on record: recombinant caTPT1, FP RNA substrate dephosphorylation; at 5 µM; stronger effect = higher value.
For the compound `COc1ccc(Cn2c(=O)cc(C)[nH]c2=S)cc1`, the inhibition is -2.44%.

Take `CC(=O)Nc1ccc(/C=C/C(=O)c2ccccc2)cc1`: the inhibition is 15.6%. To `Cc1ccc(S(=O)(=O)N2CCN=C2SCc2c(F)cccc2Cl)cc1` belongs -3.87%. In the case of `Cc1ccc(Oc2nc3ccccc3n3c(C)nnc23)cc1` it was -2.63%. On to `Cc1ccc(C(=O)C(=S)N2CCOCC2)cc1`, for which the inhibition was 0.27%.

Regarding `O=C(Nc1ccc2c(c1)CCC2)c1ccc(Br)s1`, the inhibition was -6.11%. Turning to `O=C1/C(=C\c2ccsc2)NC(=S)N1c1ccccc1`, the inhibition was 0.45%.

As for `Oc1ccc(N=Cc2c(O)ccc3ccccc23)cc1`, the inhibition is 78.9% (active). For the compound `OCC[C@H]1C[C@H](O)[C@@H](O)[C@]2(CCc3ccccc3O2)O1`, the inhibition was -0.81%. In the case of `CCCC1C(=O)N2C(N(C)C)=Nc3ccc(C)cc3N2C1=O` (stereo not given) it was 2.58%; in that of `C/C(=N\Nc1nc(N2CCOCC2)nc(N2CCOCC2)n1)c1ccc([N+](=O)[O-])cc1`, 0.13%. Take `Cc1cc(Br)ccc1SCC(=O)OCC(=O)NCc1ccc2c(c1)OCO2`: the inhibition is -0.18%. In the case of `O=C(c1cc(C(=O)N2CCN(c3ccc(F)cc3)CC2)cc([N+](=O)[O-])c1)N1CCN(c2ccc(F)cc2)CC1` it was -4.38%; in that of `COc1ccccc1NC(=O)COC(=O)c1ccccc1SCC(=O)N1CCCC1`, 0.11%; in that of `Cc1ccc2[nH]c(=O)c(CN3CCCCC3)c(-c3ccccc3)c2c1`, 31.4% (active). Turning to `O=C(O)CCCC(=O)Nc1ccc(Oc2cccc(C(F)(F)F)c2)nc1`, the inhibition is -1.11%. In the case of `CC(C)(Oc1ccc(C2CC2(Cl)Cl)cc1)C(=O)O` (stereo not given) it was -2.25%; in that of `O=C1Nc2cc(C(=O)N3CCN(c4ccc(F)cc4)CC3)ccc2NC1CSCc1cccc(F)c1` (stereo not given), 134% (active). On to `C#CCOc1ccc(/C=C2/C(=O)NN(c3ccccc3)C2=O)cc1OC`, for which the inhibition is 0.28%. To `NS(=O)(=O)c1ccc(-c2ccc(/C=C3\SC(=O)NC3=O)o2)cc1` belongs 0.01%; to `COc1cc(=O)[nH]c(=O)n1C(=O)Cc1ccccc1`, 1.99%. In the case of `CN1C(=O)CC(c2ccccc2)C1=O` (stereo not given) it was -3.97%; in that of `O=C(N/N=C/c1sc(N2CCCCC2)nc1-c1cccs1)c1cccnc1`, 61.1% (active); in that of `Cc1cccc(NS(=O)(=O)c2cc(Cl)ccc2Cl)n1`, -0.05%. To `CCN(CC)C(=O)C(=O)Nc1cccc(Br)c1` belongs -2.63%. In the case of `CC(C)C[C@@H](N)c1nnc(SCC(=O)c2ccc(Cl)cc2)o1`, the inhibition is 3.05%. In the case of `COc1ccc(NC(=O)CN(C)C(=O)c2ccc(COc3ccccc3)o2)cc1` it was 1.15%. On to `CC1CCCCC1NC(=O)CSc1nnc(-c2ccncc2)n1CCCN(C)C` (stereo not given), for which the inhibition is -2.27%. In the case of `COc1ccccc1/C=N/Nc1nc(C)c(C(C)=O)s1` it was 28% (active); in that of `CCN1C(=O)/C(=c2\s/c(=C3\Sc4ccccc4N3C)c(=O)n2C)N(C)C1=S`, -1.53%; in that of `O=C(NNc1c2ccccc2nc2ccccc12)c1cc2ccccc2cc1O`, 25.8% (active). In the case of `CC(CCN1CCN=C1N(C)C)c1ccccc1` (stereo not given) it was 1.38%. To `O=S(=O)(c1cccc(Cn2nnc(-c3ccc(F)cc3)n2)c1)N1CCOCC1` belongs 0.07%.

For the compound `CC(C(=O)N1CCN(c2ccccc2F)CC1)c1ccc([N+](=O)[O-])cc1` (stereo not given), the inhibition was 0.08%. In the case of `COc1ccc(/C=C2\SC(=S)N(CC(=O)NNC(=O)c3ccncc3)C2=O)cc1` it was -4.74%; in that of `CCOc1ccc2nc(N(CCCN(C)C)C(=O)c3ccc(C(=O)c4ccccc4)cc3)sc2c1`, -1.89%; in that of `Cc1ccc(S(=O)(=O)N2[C@@H](c3ccccc3F)C(C(=O)O)=CC[C@H]2c2ccc(Cl)cc2)cc1`, -4.36%. In the case of `O=C(NNC(=S)NC1CC2CCC1C2)c1ccc(Cl)cc1` (stereo not given) it was -4.71%. To `NC(=O)NCCCC(=O)O` belongs -0.59%; to `O=C(Nc1cccc(F)c1)c1cc(-c2ccco2)nc2ccccc12`, 14.1%; to `CCN1/C(=C\c2ccc3ccccc3[n+]2CC)Sc2cc(C)ccc21`, 68.7% (active).

With `Cc1cc(C)nc(N/N=C/c2ccc([N+](=O)[O-])o2)n1`, the inhibition is -2.07%. To `CCOC(=O)CC1C(=O)NCCN1c1nc2c(C)cccn2c(=O)c1/C=C1\SC(=S)N(C(C)CC)C1=O` (stereo not given) belongs 145% (active); to `CCOc1ccc(OCc2ccc(C(=O)Nc3cccc(C)n3)o2)cc1`, -2.96%; to `CCOC(=O)c1c(NC(=S)NC)sc2c1CCCC2`, -1.5%. In the case of `O=C(c1cc(-c2ccc(Cl)cc2)on1)N1CCN(c2ccccc2)CC1` it was -0.95%; in that of `COc1cc(C(=O)N2CCN(C)CC2)cc(OC)c1OC`, 1.91%; in that of `O=C(CNC(=O)C1COc2ccccc2O1)N/N=C/c1cc(Br)c(O)c(Br)c1` (stereo not given), 2.18%. To `CCCCN(CCCC)CCNC(=O)CN1C(=O)COc2ccc(S(=O)(=O)N3CCOCC3)cc21` belongs -4.55%. Turning to `CC(C)(C)c1ccc(/C=C2\Oc3c(ccc(O)c3CN3CCN(CCO)CC3)C2=O)cc1`, the inhibition is 33.2% (active). For the compound `O=c1oc2ccccc2c(CNc2ccccc2)c1[N+](=O)[O-]`, the inhibition was -2.94%.

For the compound `Fc1ccc2nc(Nc3nc4c(s3)CCCC4)sc2c1`, the inhibition was 24.1% (active). To `Cc1ccc(Cl)c(NC(=O)CN(C)CC(=O)Nc2ccc(F)c(F)c2F)c1Cl` belongs 2.01%; to `COc1ccc2c(c1)[C@H]1[C@H](CO2)[C@H](c2ccccc2)[C@]2(C)C(=O)Nc3cc(F)c(F)cc3C(=O)N12`, -1.54%; to `CCOc1ccc(NC(=O)c2ccc(NC(=O)C3CCCO3)cc2)cc1` (stereo not given), 1.62%. To `CCN(CC)CCNc1nc(-c2ccc(OC(F)F)cc2)c(C)s1` belongs -0.49%; to `N#CCc1ccc(NC(=O)c2ccccc2C(=O)Nc2ccc(CC#N)cc2)cc1`, -2.77%; to `COC(=O)c1[nH]c2cccc(C)c2c1NC(=O)CN1CCCc2ccccc21`, 29% (active). In the case of `O=C(CC1CCCCC1)NCc1ccccc1` it was -1.14%; in that of `CC(=O)N1CCN(C(=O)c2cc(-c3ccc(C)o3)nc3ccccc23)CC1`, -4.79%; in that of `CC(=O)N/C(=C/c1ccc(Cl)cc1)C(=O)NCCc1c[nH]c2ccccc12`, -3.35%. Take `Cc1ccc(N2CCN(c3ccc([N+](=O)[O-])cn3)CC2)c(C)c1`: the inhibition is -2.01%. To `Cc1cccn2c(=O)c(/C=C3\SC(=S)N(CC(C)C)C3=O)c(NCCCOC(C)C)nc12` belongs 63.5% (active). To `CCOC(=O)c1ccccc1CN1C(=O)c2ccccc2S1(=O)=O` belongs -6.64%. To `O=C(Nc1ccc([N+](=O)[O-])cc1)OCCc1ccccn1` belongs 0.72%; to `Cc1cc(O)c(C(=O)/C=C/c2c(F)c(F)c(F)c(F)c2F)c(=O)o1`, 44.1% (active). As for `CC(C(=O)Nc1ccc(F)c(F)c1F)N1CCCCCC1` (stereo not given), the inhibition was -0.32%. To `COc1ccc(NS(=O)(=O)c2ccc(C)c(C(=O)N(C)Cc3ccc(OC)cc3OC)c2)cc1` belongs -1.13%; to `Cc1cc(O)c(Sc2ccccc2)c(=O)o1`, 0.86%; to `CCC(c1nnnn1Cc1ccco1)N(CCc1ccccc1)Cc1cc2ccc(OC)cc2[nH]c1=O` (stereo not given), -2.34%. To `Cc1ccc(C)c2[nH]c(=O)c(CCNC(=O)CC(C)C)cc12` belongs 51.6% (active); to `CSc1nc(N(C)NC(=O)c2cccc(C)c2)c2ccccc2n1`, -0.9%; to `Cc1c(C)n2c(SCC(=O)N3CCCC3)nnc2[nH]c1=O`, 0.57%. In the case of `CCCC(=O)Nc1ncnc2c1ncn2[C@@H]1O[C@@H]2OP(=O)(O)OC[C@H]2[C@H]1OC(=O)CCC` it was -4.36%; in that of `COCC(=O)Nc1c(I)c(C(=O)NCC(O)CO)c(I)c(C(=O)N(C)CC(O)CO)c1I` (stereo not given), 1.86%.

With `COC(=O)C1=C(N)Oc2c(oc(CO)cc2=O)C1c1c(F)cccc1Cl` (stereo not given), the inhibition was -1.2%.

`CN1/C(=c2/s/c(=C3/C(=O)N(c4ccccc4)NC3=Nc3ccccc3)n(C)c2=O)C(C)(C)c2ccccc21`: the inhibition was 128% (active). In the case of `O=C(/C(=C/c1cccc(Cl)c1)c1nc2ccccc2[nH]1)c1ccccc1` it was 6.55%.

`COc1cc(/C=C(\C#N)c2nc3ccccc3[nH]2)ccc1O`: the inhibition was 96.4% (active). In the case of `Cc1cc(NC(=O)Nc2c[nH]c(=O)[nH]c2=O)ccc1Br` it was 0.27%. In the case of `Cc1cc(/C=C2\SC(=O)N(C)C2=O)c(C)n1-c1cccc(C(=O)O)c1` it was -0.06%; in that of `O=[N+]([O-])c1ccc(N/N=C/c2ccccc2)cc1`, 28.2% (active); in that of `CC[N+](C)(CC)CCC[n+]1c(-c2ccccc2)c2cc(N)ccc2c2ccc(N)cc21`, -27.7%.

Take `COc1ccc(C(=O)NC2CC2)cc1OC1CCN(Cc2ccc(SC)cc2)CC1`: the inhibition is -0.85%. For `CC(N=Cc1nc(-c2ccccc2)oc1O)c1ccccc1` (stereo not given), the inhibition was 2.4%.

For the compound `Cc1c(C)c2ccc(OCC(=O)N3CCC(C(=O)O)CC3)c(C)c2oc1=O`, the inhibition was -2.74%. In the case of `CN(C)/C=C1/Nc2ccccc2C1=O` it was -4.8%; in that of `Cc1ccc2nc(/C(C#N)=C\c3ccc(OC(=O)c4cccs4)cc3)[nH]c2c1`, 4.21%.

Consider `CCn1cc(C(=O)NC2CCCCCC2)c(=O)c2cc(S(=O)(=O)N3CCCCC3)ccc21`, for which the inhibition was -2.73%. To `Cc1cnc(C(=O)N2CCCC(C(=O)c3ccc(C(F)(F)F)cc3)C2)cn1` (stereo not given) belongs -2.98%.

Broadly, the inhibition is the relative decrease from the control value, in per cent.
